This passage reports Potency and activity change results from PubChem BioAssay (Tox21).

Activity calls are given as the source filed them. A call without a number means that no potency is given here. Calls follow the shape of the full dose curve.

Sequence of Gonadotropin-releasing hormone receptor (Homo sapiens) (P30968 whole entry, looked up): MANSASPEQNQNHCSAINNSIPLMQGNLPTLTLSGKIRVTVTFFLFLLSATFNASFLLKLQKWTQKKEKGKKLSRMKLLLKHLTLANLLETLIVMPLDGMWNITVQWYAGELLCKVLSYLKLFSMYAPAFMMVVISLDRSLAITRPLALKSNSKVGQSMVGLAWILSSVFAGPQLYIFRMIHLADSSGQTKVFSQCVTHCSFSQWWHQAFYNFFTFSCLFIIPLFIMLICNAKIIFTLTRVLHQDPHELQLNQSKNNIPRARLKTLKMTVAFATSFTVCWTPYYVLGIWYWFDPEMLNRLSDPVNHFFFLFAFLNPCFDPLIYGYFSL

The assay has as its target Gonadotropin-releasing hormone receptor (Homo sapiens) (UniProt P30968). Kind of assay: Human gonadotropin-releasing hormone receptor (GnRHR) small molecule agonists, calcium flux assay in GnRHR-HEK293 cells (AID 1920063). Also: nearly all actives have a fitted effect of over 35% in size. Particulars: calcium flux fluorescence, agonist mode; series mostly up to 57.6 µM. The text has this:
National Center for Advancing Translational Sciences [NCATS]
Division of Preclinical Innovation [DPI]
U.S. Environmental Protection Agency [EPA]
National Institutes of Environmental Health Sciences [NIEHS]
National Toxicology Program [NTP]
U.S. Food and Drug Administration [FDA]
Gonadotropin-releasing hormone receptor (GnRHR) is a G-protein-coupled receptor (GPCR) and acts (through phospholipase C) to increase intracellular inositol trisphosphate and then release intracellular calcium stores. Cell-based GnRHR-Hek293 calcium influx assay is using HEK293 cells that have been genetically engineered to express the human GnRHR, which activity can be measured by calcium signaling. A compound/drug can activate (agonist) GnRHR that can be monitored by levels of intracellular calcium.
GnRHR-HEK293 cells developed by Codex Corp contain human GnRHR reporter gene, which was stably integrated into HEK 293 cells. The compound activation can be detected by fluorescence intensity via calcium flux assay. This cell line has been used to screen the Tox21 10K compound library to identify GnRHR agonists.
GnRHR-Hek293 cells were dispensed at 1500cells/4uL/well in 1536-well black wall/clear bottom plates using a multidrop dispenser. After the assay plates were incubated at a 37 C/5% CO2 incubator for 18 hours, 4 uL of Calcium Dye Solution was added to each well. The plates were incubated at 37 C for 1 hour. For agonist mode, 23 nL of compounds dissolved in DMSO, positive controls or DMSO only was transferred to the assay plate by a pin tool station. The fluorescence intensity in the plates was measured using FDSS 7000EX kinetic plate reader with a filter set of Ex/Em=480/540 for 3 min at 1 sec intervals. Each test compound was measured at 15 concentrations and in triplicates.
Regarding `CCCC[O][Al]([O]CCCC)[O]CCCC`, the Potency result is “inactive”.

Turning to `OCC(CO)(CO)CO`, the Potency entry was “inactive”.

For `CC(C)(C)C1CCCCC1O` (stereo not given), the Potency result is “inactive”.

Regarding `NC[C@H]1O[C@H](O[C@H]2[C@H](O)[C@@H](O[C@H]3O[C@H](CO)[C@@H](O)[C@H](N)[C@H]3O)[C@H](N)C[C@@H]2N)[C@H](N)[C@@H](O)[C@@H]1O`, the activity change is 5.96% [at 11.8 µM, hits give high values] (inactive).

For `Nc1cc(C(Cl)=C(Cl)Cl)c(S(N)(=O)=O)cc1S(N)(=O)=O`, the Potency entry was “inactive”.

On to `CO[C@@]1(NC(=O)C(C(=O)O)c2ccc(O)cc2)C(=O)N2C(C(=O)O)=C(CSc3nnnn3C)CO[C@@H]21` (stereo not given in full), for which the Potency result is “inactive”.

In the case of `C/C=C/C(=O)O`, the Potency result is “inactive”.

As for `c1ccc2ncccc2c1`, the Potency result is “inactive”.

As to `C=C(C)C(=O)OCCCCCCCC(C)C`, the Potency result was “inactive”.

Turning to `CCCCC(CC)CCC(CC(C)C)OS(=O)(=O)O` (stereo not given), the Potency result is “inactive”.

For `CNCCS(=O)(=O)O`, the Potency result was “inactive”.

Take `N#CCC(=O)O`: the Potency entry is “inactive”.

Take `CCCCC(CC)COP(=O)(O)OCC(CC)CCCC` (stereo not given): the Potency result is “inactive”.

On to `Cc1ncc(CSSCc2cnc(C)c(O)c2CO)c(CO)c1O`, for which the Potency result is “inactive”.

Turning to `CC(CCC(=O)O)C(=O)O` (stereo not given), the Potency result was “inactive”.

For `O=C(c1ccc(O)cc1O)c1ccc(O)cc1O`, the Potency result is “inactive”.

Regarding `CCCCCC(CC)OC(=O)CCCOc1ccc(Cl)cc1Cl` (stereo not given), the Potency entry was “inactive”.

Take `O=c1[nH]c(=O)c2ccccc2o1`: the Potency entry was “inactive”.

On to `Nc1ccc(NCCO)c([N+](=O)[O-])c1`, for which the Potency result was “inactive”.

For the compound `CCC(=O)OCc1ccccc1`, the Potency entry is “inactive”.

On to `O=C(O)CC(=O)O`, for which the Potency result was “inactive”.

For `CC(C)c1ccc2c(C(C)C)cc(C(C)C)c(S(=O)(=O)O)c2c1`, the Potency entry is “inactive”.

As for `CCOC=C(C(=O)OCC)C(=O)OCC`, the Potency result is “inactive”.

For `C=C(C)C(=O)NCCC[N+](C)(C)C`, the Potency result is “inactive”.

For `CCCCCCCCCCCCCCC(=O)O`, the Potency result is “inactive”.

For the compound `CC(C)(CCC(=O)O)C(=O)O`, the Potency entry is “inactive”.

With `NC(=S)Nc1cccc2ccccc12`, the activity change is 0.074% [at 5.22 µM, hits give high values] (inactive).

For the compound `CC(C)(C)CC(C)(C)c1ccc(Nc2ccc(C(C)(C)CC(C)(C)C)cc2)cc1`, the activity change was 0.129% [at 5.22 µM, hits give high values] (inactive).

For the compound `CC(O)C(CO)C(C)O` (stereo not given), the Potency entry is “inactive”.

In the case of `CCOC(/C=C(\C)CCC=C(C)C)OCC`, the Potency result was “inactive”.

`c1ccc2c(c1)CCC2`: the Potency result was “inactive”.

Regarding `O=C(O)c1ccccc1[N+](=O)[O-]`, the Potency entry was “inactive”.

For the compound `CC(=O)OC[C@H]1O[C@@H](OC(C)=O)[C@H](OC(C)=O)[C@@H]1OC(C)=O`, the Potency entry was “inactive”.

As for `CC(C)c1cccc(O)c1`, the Potency result is “inactive”.

In the case of `COC(/C=C(\C)CCC=C(C)C)OC`, the Potency entry is “inactive”.

Consider `COC(OC)OC`, for which the Potency result was “inactive”.

For `O=C1Nc2ccccc2C1(c1ccc(O)cc1)c1ccc(O)cc1`, the Potency result is “inactive”.

Regarding `C[C@@H]1CC(=O)NN=C1c1ccc(NN=C(C#N)C#N)cc1`, the Potency entry is “inactive”.

For `CCCOCCC`, the Potency result was “inactive”.

For `CC(=O)OCC(=O)[C@@]1(O)CC[C@H]2[C@@H]3CCC4=CC(=O)C=C[C@]4(C)[C@H]3[C@@H](O)C[C@@]21C`, the Potency entry was “inactive”.
